Drawing on PubChem BioAssay, this text covers viability, differential viability (reversal) and inhibition for 18 compounds.

By viability is commonly meant a read-out of living cells in per cent, often relative to untreated cells. As a reminder, the inhibition is the drop in the measured response relative to a control, in per cent.

Assay [1] is described as follows: SK-BR-3 cell growth inhibitors, pilot screen, 24 h, human (AID 572).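 Also: compound exposure lasted between 18 and 24 h rather than exactly 24 h; 100% = carrier-treated control wells.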 As to conditions: SK-BR-3 viability, CellTiter-Glo luminescence, at 10 µM, stronger effect = lower value.
Assay [2] can be described thus: HUVEC growth inhibition – cell-based, human, primary screen (AID 575;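 active = viability at or below 30% in both replicate assays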;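 also: 100% = median of untreated cell wells with 0.1% DMSO on each plate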). As to conditions: HUVEC proliferation, CellTiter-Glo luminescence, 72 h; at 10 µM; stronger effect = lower value. In general terms: In ATP-based viability assays light output follows the ATP content of the culture.
Assay [3] is described as follows: growth inhibitors of H69AR lung tumor, primary screen, human, duplicate replicates (AID 580;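 active = viability at or under a set limit in both replicates, limit being median viability minus 3 SD, cut at about 48% in these data, passing the limit was not always enough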;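 also: 100% = mean luminescence of untreated wells and 0% = no signal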). To be noted: H69AR lung tumor cells viability, ATP luminescence, 72 h; at 10 µM; stronger effect = lower value.
Assay [4] in a line: reversal of MRP1-mediated doxorubicin resistance, pilot screen, H69AR cells, doxorubicin co-treatment (AID 601;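 active = viability loss from added drug above about 55%, and viability with drug at most 40%, in both replicates, limit read from the data, passing the limit was not always enough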). As to conditions: CellTiter-Glo, 72 h, at 10 µM; for differential viability (reversal): stronger effect = higher value.
Assay [5] can be described thus: 384-well plate pilot, post-Golgi transport modulator project, inhibition of yeast transport mutant growth (AID 636; in the data active = inhibition above about 31%). To be noted: absorbance 615 nm, about 18 h, stronger effect = higher value.
The nature of assay [6]: growth suppression of yeast trafficking mutant, preliminary HTS, modulators of trafficking downstream of Golgi apparatus project, 1536-format plate, OD 615 nm (AID 637; in the data active = inhibition above about 30%). As to conditions: yeast transport mutant growth, absorbance 615 nm, 18 h; stronger effect = higher value.
The mark [7] stands for this setting: H69AR cells + 2 uM doxorubicin, measured here: viability with 2 uM doxorubicin, stronger effect = lower value.
Setting [8] is: H69AR cells, compound alone cytotoxicity.

SMILES strings stand for the structures. Active and inactive are the calls of the source.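 The calls were made as follows, unless noted: active = viability at or below 10% of carrier control in both of two separate runs; inconclusive = viability at or below 10% in only one of the two runs; inactive = the rest.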

With `CCn1c(SCC(=O)Nc2ccc3c(c2)OCO3)nnc1-c1ccccc1O`, the viability in assay [1] was 96% (inactive); in assay [2], 92% (inactive); in assay [3], 101% (inactive); in assay [4] (setting [7]), 87.2%; in assay [4] (setting [8]), 101%. Moreover, the differential viability (reversal) in assay [4] (H69AR cells + 2 uM doxorubicin) was 13.5% (inactive). Further, the inhibition was -1.69% (inactive) in assay [5] and -0.33% (inactive) in assay [6].
On to `Cc1nc2cc(NC(=O)N3c4ccccc4CC3C)ccc2o1` (centres undefined), for which the viability in assay [1] was 91% (inactive); in assay [2], 96.2% (inactive); in assay [3], 86.3% (inactive); in assay [4] (setting [7]), 78.2%; in assay [4] (setting [8]), 86.3%. The differential viability (reversal) in assay [4] (H69AR cells + 2 uM doxorubicin) was 8.09% (inactive). The inhibition was -5.6% (inactive) in assay [5] and -13.4% (inactive) in assay [6].
As to `Cc1cccc(C(=O)O)c1NC(=O)c1ccc(F)cc1`, the viability in assay [1] is 109% (inactive); in assay [2], 107% (inactive); in assay [3], 104% (inactive); in assay [4] (setting [7]) it was 100%; in assay [4] (setting [8]), 104%. Further, the differential viability (reversal) in assay [4] (H69AR cells + 2 uM doxorubicin) is 3.75% (inactive). Further, the results for the inhibition in assay [5] and in assay [6] were 0.27% (inactive) and -1.09% (inactive), respectively.
As to `O=C(CN1C(=O)CCS(=O)(=O)c2ccccc21)Nc1cccc(F)c1`, the viability in assay [1] is 115% (inactive); in assay [2], 115% (inactive); in assay [3] it was 106% (inactive); in assay [4] (setting [7]) it was 96.5%; in assay [4] (setting [8]) it was 106%. The differential viability (reversal) in assay [4] (H69AR cells + 2 uM doxorubicin) is 9.57% (inactive). The results for the inhibition in assay [5] and in assay [6] were 3.65% (inactive) and -1.09% (inactive), respectively.
Take `Cn1c(=O)c2c(nc(CN3CCN(c4ccccc4F)CC3)n2CCN2CCOCC2)n(C)c1=O`: the viability in assay [1] was 101% (inactive); in assay [2] it was 96.8% (inactive); in assay [3], 93.9% (inactive); in assay [4] (setting [7]) it was 89.4%; in assay [4] (setting [8]), 93.9%. Further, in assay [4] (H69AR cells + 2 uM doxorubicin), the differential viability (reversal) was 4.5% (inactive). The inhibition in assay [5] is -5.95% (inactive); in assay [6], 0.91% (inactive).
Regarding `O=C(COc1ccc(S(=O)(=O)NC2CCCCC2)cc1)NCc1ccccn1`, the viability in assay [1] was 65% (inactive); in assay [2] it was 102% (inactive); in assay [3] it was 85.6% (inactive); in assay [4] (setting [7]), 88.6%; in assay [4] (setting [8]), 85.6%. In addition, the differential viability (reversal) in assay [4] (H69AR cells + 2 uM doxorubicin) is -3% (inactive). The inhibition in assay [5] was -7.26% (inactive); in assay [6], 2.18% (inactive).
Take `O=C(CSc1oc(-c2ccco2)nc1S(=O)(=O)c1ccccc1)NCC1CCCO1` (centres undefined): the viability in assay [1] is 97% (inactive); in assay [2], 99.7% (inactive); in assay [3] it was 86.5% (inactive); in assay [4] (setting [7]), 80.5%; in assay [4] (setting [8]), 86.5%. Besides, the differential viability (reversal) in assay [4] (H69AR cells + 2 uM doxorubicin) is 5.96% (inactive). Besides, the inhibition in assay [5] is 4.66% (inactive); in assay [6] it was -0.16% (inactive).
In the case of `CCCCn1c(=O)[nH]c(=O)c2c1nc(COc1ccc(C#N)cc1)n2CCC`, the viability in assay [1] was 106% (inactive); in assay [2], 83.1% (inactive); in assay [3], 88% (inactive); in assay [4] (setting [7]) it was 76.7%; in assay [4] (setting [8]) it was 88%. In assay [4] (H69AR cells + 2 uM doxorubicin), the differential viability (reversal) is 11.3% (inactive). Besides, the figures for the inhibition in assay [5] and in assay [6] were -1.04% (inactive) and -2.46% (inactive), respectively.
As to `Cc1cc(NS(=O)(=O)c2ccc(NC(=O)Nc3ccc4c(c3)OCO4)cc2)no1`, the viability was 80% (inactive) in assay [1]; 101% (inactive) in assay [2]; 92.6% (inactive) in assay [3]; 93.2% in assay [4] (setting [7]); 92.6% in assay [4] (setting [8]). Also, the differential viability (reversal) in assay [4] (H69AR cells + 2 uM doxorubicin) was -0.555% (inactive). In addition, the inhibition is -6.49% (inactive) in assay [5] and 0.55% (inactive) in assay [6].
With `O=C1NC(c2cccnc2)C(C(=O)c2cccs2)C(O)(C(F)(F)F)N1` (centres undefined), the viability in assay [1] is 116% (inactive); in assay [2] it was 113% (inactive); in assay [3], 103% (inactive); in assay [4] (setting [7]) it was 97.7%; in assay [4] (setting [8]), 103%. Also, the differential viability (reversal) in assay [4] (H69AR cells + 2 uM doxorubicin) was 4.9% (inactive). Also, the inhibition in assay [5] was -0.27% (inactive); in assay [6], -0.18% (inactive).
On to `CCOc1cccc2cc(C(=O)N3CCN(C/C=C/c4ccccc4)CC3)c(=O)oc12`, for which the viability in assay [1] was 89% (inactive); in assay [2] it was 106% (inactive); in assay [3], 91.4% (inactive); in assay [4] (setting [7]), 68.6%; in assay [4] (setting [8]) it was 91.4%. Also, the differential viability (reversal) in assay [4] (H69AR cells + 2 uM doxorubicin) was 22.8% (inactive). Moreover, the inhibition in assay [5] was -5.68% (inactive); in assay [6] it was -4.73% (inactive).
With `Cc1cc(C)n(-c2nc3sc4c(c3c3nnc(SCC(N)=O)n23)CC(C)(C)OC4)n1`, the viability is 84% (inactive) in assay [1]; 97.4% (inactive) in assay [2]; 90.7% (inactive) in assay [3]; 86.8% in assay [4] (setting [7]); 90.7% in assay [4] (setting [8]). Moreover, the differential viability (reversal) in assay [4] (H69AR cells + 2 uM doxorubicin) is 3.85% (inactive). Besides, the values for the inhibition in assay [5] and in assay [6] were 0.68% (inactive) and -3.87% (inactive), respectively.
As for `COC(=O)c1cccc(NC(=O)CN2CCN(Cc3ccccc3)CC2)c1`, the viability is 56% (inactive) in assay [1]; 105% (inactive) in assay [2]; 90.5% (inactive) in assay [3]; 93.4% in assay [4] (setting [7]); 90.5% in assay [4] (setting [8]). In addition, the differential viability (reversal) in assay [4] (H69AR cells + 2 uM doxorubicin) is -2.89% (inactive). Besides, the figures for the inhibition in assay [5] and in assay [6] were -5.34% (inactive) and -0.36% (inactive), respectively.
As for `CCN(CC)CCCNC1CCS(=O)(=O)C1` (centres undefined), the viability in assay [1] is 126% (inactive); in assay [2], 83% (inactive); in assay [3], 87.9% (inactive); in assay [4] (setting [7]) it was 83.6%; in assay [4] (setting [8]), 87.9%. Besides, in assay [4] (H69AR cells + 2 uM doxorubicin), the differential viability (reversal) is 4.3% (inactive). The inhibition in assay [5] was -3.42% (inactive); in assay [6], -4.52% (inactive).
Regarding `CCN(CC)CCn1c(OC)cc(=O)[nH]c1=O`, the viability in assay [1] was 93% (inactive); in assay [2] it was 104% (inactive); in assay [3] it was 101% (inactive); in assay [4] (setting [7]), 99.9%; in assay [4] (setting [8]) it was 101%. For the same compound, in assay [4] (H69AR cells + 2 uM doxorubicin), the differential viability (reversal) was 0.635% (inactive). The results for the inhibition in assay [5] and in assay [6] were -10% (inactive) and -0.97% (inactive), respectively.
Consider `CCSCc1nnc(SCC(=O)Nc2cccc(SC)c2)n1C`, for which the viability in assay [1] is 66% (inactive); in assay [2], 84.3% (inactive); in assay [3], 90.3% (inactive); in assay [4] (setting [7]), 105%; in assay [4] (setting [8]) it was 90.3%. Also, the differential viability (reversal) in assay [4] (H69AR cells + 2 uM doxorubicin) was -14.9% (inactive). Besides, the inhibition in assay [5] was -6.58% (inactive); in assay [6], -0.18% (inactive).
Take `CC(=O)c1cccc(NC(=O)NCc2ccco2)c1`: the viability is 93% (inactive) in assay [1]; 93.9% (inactive) in assay [2]; 85.7% (inactive) in assay [3]; 86.2% in assay [4] (setting [7]); 85.7% in assay [4] (setting [8]). Further, in assay [4] (H69AR cells + 2 uM doxorubicin), the differential viability (reversal) was -0.48% (inactive). Moreover, the values for the inhibition in assay [5] and in assay [6] were -4.79% (inactive) and 2.36% (inactive), respectively.
Consider `COc1ccc(Cl)c(NC(=O)NCCN2CCN(c3ccccc3)CC2)c1`, for which the viability in assay [1] is 102% (inactive); in assay [2] it was 107% (inactive); in assay [3], 90.4% (inactive); in assay [4] (setting [7]), 82%; in assay [4] (setting [8]), 90.4%. For the same compound, the differential viability (reversal) in assay [4] (H69AR cells + 2 uM doxorubicin) was 8.35% (inactive). Besides, the inhibition in assay [5] was -2% (inactive); in assay [6], 1.27% (inactive).
